Screening data deposited in PubChem by several laboratories.
Compounds with a hit are over-represented: about 2.9% of the library has one in this group of screens.
FXN GAA850 act = increases GAA850 frataxin promoter reporter activity. HEK293 lucGAA850 FXN promoter luciferase reporter, 24 h; percent of 10 µM SAHA response. activation, % at 6 µM. 0.56% of 360,000 active. AID 540364;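 active means activation above the average of all compounds screened plus 3 SD, cutoff fixed separately per campaign, cut at about 7.5% in these data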;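 further: 0% = DMSO wells and 100% = 10 µM SAHA wells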
FAS-TE inh = FAS thioesterase (human) inhibition; recombinant FAS-TE, OMFH fluorogenic substrate, fluorescence endpoint; P49327; inhibition, % at 15 µM; 0.67% of 360,000 active;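 active means compounds whose normalised, plate-corrected inhibition of enzyme fluorescence in the single-dose primary screen is 50% or more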;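 further: 0% = DMSO with enzyme and 100% = substrate without enzyme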
SMARCA2 act = activators of SMARCA2 function; 1% of 370,000 active; MG213 cells, MMTV-luciferase reporter, dexamethasone, overnight; activation, % at 9.1 µM; AID 652017; in the data active means activation above about 7.8%;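 further: 0% = vehicle wells and 100% = reference activator wells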
KLK7 zymogen act = activates the human kallikrein-7 zymogen | AID 652039 | 0.9% of 370,000 active | activation, % at 7 µM | P49862 | purified proKLK7, EDANS-DABCYL substrate fluorescence; 100% is mature enzyme control, 0% vehicle;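 active means activation above the mean of all tested compounds plus 3 SD, computed per campaign excluding outliers beyond control limits, cut at about 13% in these data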
Target sequence (P49862 whole entry, looked up): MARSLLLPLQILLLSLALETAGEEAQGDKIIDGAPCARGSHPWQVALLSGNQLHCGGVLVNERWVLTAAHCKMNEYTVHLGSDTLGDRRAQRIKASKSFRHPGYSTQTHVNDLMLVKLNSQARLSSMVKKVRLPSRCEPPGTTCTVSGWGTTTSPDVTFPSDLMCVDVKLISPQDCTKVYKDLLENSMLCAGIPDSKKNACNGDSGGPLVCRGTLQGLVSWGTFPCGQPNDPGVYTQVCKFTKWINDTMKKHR
KLK7 act conf = proKLK7 activation, confirmation | shares compounds with KLK7 zymogen act | purified proKLK7, EDANS-DABCYL substrate fluorescence; scaled: vehicle 0, mature enzyme 100 | activation, % at 7 µM | 68% of 3,200 active;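 active means activation, as change over the incubation, above the mean of all tested compounds plus 3 SD, cut at about 13% in these data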
EDANS-DABCYL int = counter-screen for kallikrein-7 activators: EDANS-DABCYL optical interference; shares compounds with KLK7 zymogen act; activation, % at 7 µM; EDANS-DABCYL substrate fluorescence interference, no enzyme, 4 h; solvent 0%, active enzyme control 100%; 80% of 3,200 active;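 active means activation above the all-compound mean plus 3 SD, ignoring values outside control-based bounds, cut at about 4.8% in these data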;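 further: value is the 4 h activation minus the activation read at time zero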
K7 EDANS ctr = optically interferes with EDANS-DABCYL fluorescence, kallikrein-7 activator counter-screen. shares compounds with KLK7 zymogen act. EDANS-DABCYL peptide fluorescence interference, no enzyme. EC50, µM. 20% of 250 active. AID 720493;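 active means compounds that raise the fluorescence signal in this interference counterscreen, with EC50 at or below 10 µM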;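 further: intact quenched peptide substrate alone read at 355 nm excitation and 520 nm emission; signal is fluorescence gain from T0 to T4 after four hours at room temperature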
* marks the source's active call; other numbers are inactive results; . = no result shown.

SMILES	FXN GAA850 act	FAS-TE inh	SMARCA2 act	KLK7 zymogen act	KLK7 act conf	EDANS-DABCYL int	others
c1cncc(C2Nc3ccccc3-c3nc4ccccc4n32)c1 (centres undefined)	-2.9	0.4	0.8	55.7*	5.1	5.7*
NNC(=O)Cc1cc(=O)[nH][nH]1	0.4	-8.2	-2.8	-0.1	.	.
CCc1c(C2(O)CCCCC2)[nH]c2cnccc12	1.8	-6.4	0.0	70.0*	12.0	16.5*
Cc1cccn2c(=O)c3cc(C(N)=S)c(=N)n(CCCN4CCOCC4)c3nc12	2.0	-4.8	1.8	10.0	.	.
CC(=O)NN1C(=O)c2ccccc2NC1c1ccccn1 (centres undefined)	-0.8	-12.5	-1.9	-23.7	.	.
CN1C=CC2=C(C#N)C(N)C(C#N)(C#N)C(c3ccccc3)C2C1 (centres undefined)	-2.0	-12.7	1.6	25.4*	33.1*	35.2*
CCc1noc(C)c1C(=O)N1CCCC(N2CCN(c3ccccc3F)CC2)C1 (centres undefined)	-0.3	-4.5	1.6	-0.1	.	.
Cc1c(C)c2ccc(OCc3ccc(C(=O)O)o3)c(C)c2oc1=O	0.6	-8.5	-0.4	-1.7	.	.
Cc1cc(Oc2nnnn2-c2ccccc2)ccc1Cl	0.5	16.7	4.7	0.1	.	.
O=C(/C=C\c1ccc2c(c1)OCO2)Nc1nnc(SCC(=O)OCc2ccccc2)s1	.	.	1.9	-0.2	.	.
Cc1cc(=O)oc2cc(NS(=O)(=O)c3ccc(F)cc3)ccc12	4.5	-4.0	2.1	79.4*	64.8*	74.6*
O=C(CSc1nnc(-c2ccccn2)n1-c1ccccc1)Nc1ccccc1-c1ccccc1	.	.	-5.9	0.3	.	.
CC(=O)N1CC2(NC(=O)c3ccccc3N2)c2ccccc21 (centres undefined)	0.5	-1.7	-0.7	19.1*	16.6*	18.1*
COCCCNC(=O)c1ccc2nc3ccccc3c(=O)n2c1	-0.3	-7.1	0.4	30.8*	60.0*	67.9*
CC[C@]12c3[nH]c4cc(-c5ccco5)ccc4c3CCN1C(=O)[C@@H](CC(=O)NCCCn1ccnc1)C[C@@H]2C(=O)N1CCN(C(=O)C2CC2)CC1	1.8	-5.8	-1.5	68.6*	54.0*	53.2*
Cc1cccn2c(=O)c3cc(C(=O)NC4CCCC4)n(C)c3nc12	-3.9	5.8	-1.9	-0.2	.	.
O=C(O)CCCNC(=O)CC1S/C(=N/N=C/c2ccccc2O)NC1=O (centres undefined)	2.4	-7.0	-1.4	24.6*	27.3*	34.3*
COc1ccc2c(c1OC)C(=O)OC2CC(=O)c1ccc2c(c1)OCO2 (centres undefined)	3.0	-3.9	-1.9	17.7*	11.6	11.6*
Cc1cc(=O)[nH]c(=O)n1Cc1ccccc1	1.9	-4.3	-1.1	0.4	.	.
C/C(CCc1ccccc1)=N\NC(=O)c1ccccc1[N+](=O)[O-]	0.1	-9.9	-2.6	0.2	.	.
CCN(CC)CCN1C(=O)c2ccccc2NC1c1ccc(C)cc1 (centres undefined)	-2.2	-6.4	-1.4	74.6*	28.8*	37.1*
CC1Cc2ccccc2N1C(=O)CCNS(=O)(=O)c1cccc2nsnc12 (centres undefined)	0.4	-1.2	0.7	-0.1	.	.
COc1ccc(/C=C(/NC(=O)c2ccccc2)C(=O)N/N=C/c2sccc2C)cc1	0.7	30.3	-2.0	24.4*	152.2*	121.6*
O=C(COc1ccccc1)Nc1ccccc1F	-0.1	-4.3	5.3	-0.3	.	.
COCc1ccc(C(=O)N(C)CC2CCCN(CCc3ccc(Cl)cc3)C2)o1 (centres undefined)	1.5	-5.7	-0.7	0.1	.	.
SMILES	FXN GAA850 act	FAS-TE inh	SMARCA2 act	KLK7 zymogen act	KLK7 act conf	EDANS-DABCYL int	others
CCCn1c(=N)c(C(=O)NC2CCCC2)cc2c(=O)n3cccc(C)c3nc21	-2.7	-21.5	-1.7	132.9*	-16.8	-41.4
O=C(NNC(=S)NCc1ccco1)c1ccccc1Br	0.3	-3.3	-0.9	0.1	.	.
CCOc1c2ccc(C(=O)NCc3ccco3)cc2nn1CC	0.4	-7.0	4.1	21.7*	18.9*	19.9*
Cc1c(/C=N/NC(=O)C(NC(=O)c2ccc3c(c2)OCO3)C(C)C)c2ccccc2n1C (centres undefined)	-5.3	21.6	-4.3	-0.7	.	.
COc1cccc(C(=O)c2cc3cc(Cl)ccc3[nH]2)c1	2.5	7.8	5.5	-0.6	.	.
CCn1c(SCC(=O)Nc2nc(-c3ccc(C)cc3)cs2)nnc1-c1ccccc1	-1.5	13.9	5.6	0.3	.	.
CC[C@H]1C(c2ccc(F)cc2)=NN(c2ccccc2)[C@@H]1CO	0.2	5.9	-3.3	21.9*	-93.6	-120.4
Cc1cc(OC(C)C(=O)NCc2ccccn2)c2c(C)cc(=O)oc2c1 (centres undefined)	-1.2	-1.3	1.4	14.0*	11.3	11.6*
COc1cc2c(cc1OC)/C(=C/C(=O)N1CCOCC1)NC(C)(C)C2	.	.	1.9	60.0*	9.7	13.1*
CCOc1ccc(/C=C/C(=O)Nc2ccc(C(N)=O)cc2)cc1OC	1.0	-16.6	0.8	42.5*	85.0*	94.2*
Nc1c(C(=O)O)sc2nc3c(cc12)CCCC3	-0.8	4.2	-3.4	-1.0	.	.
COc1ccc(CC(=O)NNS(=O)(=O)c2cccc([N+](=O)[O-])c2)cc1OC	-0.4	-1.0	1.4	0.6	.	.
C=CCn1c(SCC(=O)Nc2ccc(N3CCOCC3)cc2)nnc1-c1ccncc1	0.6	-1.7	-0.9	-0.3	.	.
COc1ccc(-c2nc3ccc(N4CCN(C)CC4)cc3c(=O)[nH]2)cc1	1.9	0.1	5.2	14.2*	3.2	5.5*
O=C(COc1ccc(Cl)cc1)Nc1c(-c2cccs2)nc2ccccn12	-1.7	3.4	-0.2	12.7*	9.8	0.3
CC(=O)Nc1cc(-c2ccccc2N(C)C)cn2c(-c3ccc(S(C)(=O)=O)cc3)cnc12	0.7	-11.8	-3.7	13.2*	10.1	11.2*
